From PubChem BioAssay (NCATS)
Results filed as inconclusive are left out. Active and inactive are the calls of the source. The call rests on the fitted dose curve; in most records, active means well fitted curve in the direction sought with a large enough effect; inconclusive means small, poorly fitted or top-dose-only effect, or another doubt; inactive means no such curve, though single readings can be large; an effect the other way counts as inactive or inconclusive. Where a SMILES comes first, the peptide text is derived from it. Bridges are numbered along the chain shown (N, C = ends). [ ]: non-standard residue; d: D form. hArg = N=C(N)NCCCC[C@H](N)C(=O)O; Mpa = O=C(O)CCS

Experiments:
[1] = NS1 protein of Zika virus - qHTS assay to identify small molecule inhibitors in human HEK 293 cells (AID 1347053); further: series mostly up to about 46 µM; nearly all actives have a fitted effect of over 55% in size
How it was run: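 HEK 293; 20 h pre-culture, 37 C/5% CO2; cpd 1 h pre-infection; ZIKV MR766, MOI = 0.5, 24 h, 37 C; TR-FRET NS1 readout (two anti-NS1 Abs); norm. to no-virus vs infected.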

[2] = qHTS of pediatric cancer cell lines to identify multiple opportunities for drug repurposing: Primary screen for TC32 cells (AID 1347089); further: nearly all actives have a fitted effect of over 60% in size
How it was run: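 TC32 cells, 500-1,000/well in growth medium, compound-treated 48 h at 37 °C; viability from CellTiter-Glo luminescence. Primary screen: MIPE 11-point (0.78 nM–46 µM final), NPC 8-point (0.59 nM–46 µM final); confirmatory at 11-point dilutions.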

[3] = qHTS of pediatric cancer cell lines to identify multiple opportunities for drug repurposing: Primary screen for DAOY cells (AID 1347090); further: series mostly up to about 46 µM; nearly all actives have a fitted effect of over 55% in size
How it was run: (§1)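 Eight- or eleven-point concentration series, 48 h treatment at 37 degrees C in growth media; readout CellTiter-Glo luminescence. Potency and efficacy were taken from the concentration-response curves.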

[4] = qHTS of pediatric cancer cell lines to identify multiple opportunities for drug repurposing: Primary screen for SJ-GBM2 cells (AID 1347091)
How it was run: as §1

[5] = qHTS of pediatric cancer cell lines to identify multiple opportunities for drug repurposing: Primary screen for A673 cells (AID 1347092); further: nearly all actives have a fitted effect of over 45% in size
How it was run: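 A673 cells (500-1,000 cells/well) were treated 48 hours at 37 degrees C with compounds at 11-point (0.78 nM to 46 µM) or 8-point (0.59 nM to 46 µM) dilutions. Viability read by CellTiter-Glo luminescence; concentration-response curves fitted.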

[6] = qHTS of pediatric cancer cell lines to identify multiple opportunities for drug repurposing: Primary screen for SK-N-MC cells (AID 1347093); further: series mostly up to about 46 µM
How it was run: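 Metabolically active cells were quantified by ATP-dependent luminescence (CellTiter-Glo, 15 min at room temperature) following 48 h treatment. Cells had been plated at 500-1,000 per well and settled for 5 h beforehand.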

[7] = qHTS of pediatric cancer cell lines to identify multiple opportunities for drug repurposing: Primary screen for BT-37 cells (AID 1347094); further: series mostly up to about 57 µM
How it was run: (§2)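 Phenotypic viability qHTS, 48 h compound exposure, CellTiter-Glo luminescence read-out; multi-concentration dosing so that potency and efficacy derive directly from the primary screen's curves.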

[8] = qHTS of pediatric cancer cell lines to identify multiple opportunities for drug repurposing: Primary screen for U-2 OS cells (AID 1347096); further: nearly all actives have a fitted effect of over 50% in size
How it was run: (§3)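 Cells (500-1,000/well) in growth media were settled 5 h at 37 degrees C, then given compounds for 48 h. Viability was read as CellTiter-Glo luminescence. Primary runs used MIPE at 11 points (0.78 nM-46 µM) and NPC at 8 points (0.59 nM-46 µM); follow-ups used 11 points.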

[9] = qHTS of pediatric cancer cell lines to identify multiple opportunities for drug repurposing: Primary screen for Saos-2 cells (AID 1347097); further: nearly all actives have a fitted effect of over 40% in size
How it was run: as §2

[10] = qHTS of pediatric cancer cell lines to identify multiple opportunities for drug repurposing: Primary screen for SK-N-SH cells (AID 1347098);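 further: DMSO served as neutral control and bortezomib at 2.3 µM as positive control; nearly all actives have a fitted effect of over 65% in size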
How it was run: (§4)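 Cells (500-1,000/well) rested 5 h, then received compounds for 48 h; metabolically active cells were measured by CellTiter-Glo luminescence. Final concentrations spanned up to 46 µM (MIPE, 11-point) or 0.59 nM-46 µM (NPC, 8-point) in primary screens, 11-point in follow-ups.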

[11] = qHTS of pediatric cancer cell lines to identify multiple opportunities for drug repurposing: Primary screen for LAN-5 cells (AID 1347100)
How it was run: as §3

[12] = qHTS of pediatric cancer cell lines to identify multiple opportunities for drug repurposing: Primary screen for BT-12 cells (AID 1347101); further: nearly all actives have a fitted effect of over 25% in size
How it was run: as §4

[13] = qHTS of pediatric cancer cell lines to identify multiple opportunities for drug repurposing: Primary screen for Rh18 cells (AID 1347102); further: nearly all actives have a fitted effect of over 65% in size
How it was run: as §3

[14] = qHTS of pediatric cancer cell lines to identify multiple opportunities for drug repurposing: Primary screen for OHS-50 cells (AID 1347103); further: nearly all actives have a fitted effect of over 40% in size
How it was run: as §4

[15] = qHTS of pediatric cancer cell lines to identify multiple opportunities for drug repurposing: Primary screen for RD cells (AID 1347104); further: nearly all actives have a fitted effect of over 55% in size
How it was run: as §2

[16] = qHTS of pediatric cancer cell lines to identify multiple opportunities for drug repurposing: Primary screen for MG 63 (6-TG R) cells (AID 1347105); further: nearly all actives have a fitted effect of over 50% in size
How it was run: as §2

[17] = qHTS of pediatric cancer cell lines to identify multiple opportunities for drug repurposing: Primary screen for control Hh wild type fibroblast cells (AID 1347106);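 further: series mostly up to about 46 µM; a drop in luminescence marks cytotoxicity and a rise apparent proliferation; nearly all actives have a fitted effect of over 55% in size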
How it was run: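 Viability after 48 h compound treatment at 37C, 500-1,000 cells/well, read as ATP luminescence with CellTiter-Glo. Primary screens used 11-point (MIPE, 0.78 nM-46 µM) or 8-point (NPC, 0.59 nM-46 µM) final concentrations; follow-up screens used 11-point dilutions.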

[18] = qHTS of pediatric cancer cell lines to identify multiple opportunities for drug repurposing: Primary screen for Rh30 cells (AID 1347107); further: series mostly up to about 46 µM; nearly all actives have a fitted effect of over 75% in size
How it was run: as §3

[19] = qHTS of pediatric cancer cell lines to identify multiple opportunities for drug repurposing: Primary screen for NB-EBc1 cells (AID 1347095)
How it was run: as §2

[20] = qHTS of pediatric cancer cell lines to identify multiple opportunities for drug repurposing: Primary screen for NB1643 cells (AID 1347099); further: nearly all actives have a fitted effect of over 50% in size
How it was run: as §2

Measured: Potency

COc1nccnc1NS(=O)(=O)c1ccc(N)cc1
not listed: [19] | [20]
inactive: all other assays above

Nc1c2c(nc3c1CCC3)CCCC2
not listed: [8] | [9]
inactive: all other assays above

O=C(CCBr)N1CCN(C(=O)CCBr)CC1
not listed: [10] | [17] | [19]
inactive: all other assays above

O=c1[nH]c(=O)c2ccccc2o1
not listed: [8] | [17]
inactive: all other assays above

NS(=O)(=O)c1cc(C2(O)NC(=O)c3ccccc32)ccc1Cl (stereo unspecified)
not listed: [19]
inactive: all other assays above

CCC(C)(CN(C)C)OC(=O)c1ccccc1 (stereo unspecified)
not listed: [8] | [9]
inactive: all other assays above

C=CCSCC1Nc2cc(Cl)c(S(N)(=O)=O)cc2S(=O)(=O)N1 (stereo unspecified)
not listed: [8]
inactive: all other assays above

O=C(O)CCC(=O)O
not listed: [10] | [19] | [20]
inactive: all other assays above

C/C=C1\[C@H]2C=C(C)C[C@]1(N)c1ccc(=O)[nH]c1C2
not listed: [8] | [20]
inactive: all other assays above

Cc1cc(-n2nc3ccc(Cl)cc3n2)c(O)c(C(C)(C)C)c1
not listed: [8] | [10]
inactive: all other assays above

Cc1cc(=O)[nH]c(=S)[nH]1
not listed: [8] | [9]
inactive: all other assays above

Nc1ncnc2c1ncn2[C@@H]1O[C@H](COP(=O)(O)O)[C@@H](O)[C@H]1O
not listed: [8] | [9]
inactive: all other assays above

CC(C)(C)NCC(O)COc1cccc2c1CCC(=O)N2 (stereo unspecified)
not listed: [8] | [14]
inactive: all other assays above

CN/C(=C\[N+](=O)[O-])NCCSCc1csc(CN(C)C)n1
not listed: [8] | [16]
inactive: all other assays above

CN1C[C@@H]2C[C@H]1CN2c1cc2c(cc1F)c(=O)c(C(=O)O)cn2C1CC1
not listed: [12] | [19] | [20]
inactive: all other assays above

O=C1c2cccc(O)c2C(=O)c2c(O)cccc21
not listed: [11] | [17] | [19]
inactive: all other assays above

CC(C)(C)C(=O)OCOC(=O)[C@@H]1N2C(=O)[C@@H](NC(=O)[C@H](N)c3ccccc3)[C@H]2SC1(C)C
not listed: [17] | [19]
inactive: all other assays above

COc1cc(O)cc(O)c1
not listed: [8] | [10] | [17]
inactive: all other assays above

O=C(O)CCCCC1CCSS1 (stereo unspecified)
not listed: [19] | [20]
inactive: all other assays above

O=C(O)c1ccc(OCCCOc2ccc(C(=O)O)cc2)cc1
not listed: [9] | [19] | [20]
inactive: all other assays above

COCC(=O)Nc1c(I)c(C(=O)NCC(O)CO)c(I)c(C(=O)N(C)CC(O)CO)c1I (stereo unspecified)
not listed: [19]
inactive: all other assays above

NC(=O)[C@@H]1CSSCCC(=O)N[C@@H](CCCCN=C(N)N)C(=O)NCC(=O)N[C@@H](CC(=O)O)C(=O)N[C@@H](Cc2c[nH]c3ccccc23)C(=O)N2CCC[C@H]2C(=O)N1 ([Mpa][hArg]GDWPC-NH2; disulfide 1-7)
not listed: [8] | [17] | [20]
inactive: all other assays above

CC(CN(C)C)C(C)(O)Cc1ccc(Cl)cc1 (stereo unspecified)
not listed: [14] | [19] | [20]
inactive: all other assays above

CC(=O)NS(=O)(=O)c1ccc(N)cc1
not listed: [9] | [14] | [16] | [17] | [19]
inactive: all other assays above

CCCCCC(N)=O
not listed: [7] | [9]
inactive: all other assays above

O=C(NCCCN1CCOCC1)c1ccc(Cl)cc1
not listed: [7] | [9]
inactive: all other assays above

CN1C(=O)CC(c2ccccc2)C1=O (stereo unspecified)
not listed: [7] | [8] | [16] | [19]
inactive: all other assays above

O=c1[nH]c2cc(C(F)(F)F)c(N3CCOCC3)cc2n(CP(=O)(O)O)c1=O
not listed: [6] | [8] | [19]
inactive: all other assays above

NNC(=O)CP(=O)(c1ccccc1)c1ccccc1
not listed: [7]
inactive: all other assays above

CC(=O)SC[C@@H](Cc1ccccc1)C(=O)NCC(=O)OCc1ccccc1
not listed: [6]
inactive: all other assays above
